Measurements as given in PubChem BioAssay (NCI).
This is part of a sample that, as a whole, favours compounds with a hit. Of some 83,000 tested, about 20% had one in any assay.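 The endpoint reported here, percent growth, reads 100 for growth as untreated, 0 for no net growth and -100 for all cells dead.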 The source made the active and inactive calls. Rule for the calls: active = growth percent below 10; inactive = the rest.

Key:
Assay in all cases: NCI-60 one-dose screen, 48 h (100 = growth as untreated, 0 = no growth, -100 = all killed)
Details in all cases: 10 µM unless noted
BT-549 breast = tested on: BT-549 breast
MDA-MB-435 melanoma = tested on: MDA-MB-435 melanoma
SW-620 colon = tested on: SW-620 colon
MCF7 breast = tested on: MCF7 breast
HCT-116 colon = tested on: HCT-116 colon
HCC-2998 colon = tested on: HCC-2998 colon
KM12 colon = tested on: KM12 colon

Measured: growth

N#Cc1nc(-c2ccccc2)oc1S(=O)(=O)N1CCCCC1
active: SW-620 colon -12.8%
inactive: BT-549 breast 85.7% | MDA-MB-435 melanoma 68% | MCF7 breast 29.2% | HCT-116 colon 21.2% | HCC-2998 colon 105% | KM12 colon 101%

CN(C)CCCNc1c2ccc(Cl)cc2nc2c1oc1ccccc12
active: MDA-MB-435 melanoma -40.6% | SW-620 colon -1.01% | MCF7 breast -21.7% | HCT-116 colon -19.8% | HCC-2998 colon -70.8% | KM12 colon 1.73%
inactive: BT-549 breast 53.4%

OC1CCc2c(-c3ccc4ncnc(N5CCc6cc(F)c(Cl)cc65)c4c3)cncc21 (configuration not stated)
inactive: BT-549 breast 46.5% | MDA-MB-435 melanoma 62.7% | SW-620 colon 85.1% | MCF7 breast 23.4% | HCT-116 colon 66.9% | HCC-2998 colon 72.1% | KM12 colon 66.2%

COc1cccc(COc2ccc(/C=C3/C(=O)Nc4cc(Cl)ccc43)cc2)c1
inactive: BT-549 breast 106% | MDA-MB-435 melanoma 99.9% | SW-620 colon 97.5% | MCF7 breast 70.7% | HCT-116 colon 93.7% | HCC-2998 colon 102% | KM12 colon 97.1%

N#Cc1nc(-c2ccccc2)oc1N1CCC(CO)C1 (configuration not stated)
inactive: BT-549 breast 95.3% | MDA-MB-435 melanoma 95.7% | SW-620 colon 98.4% | MCF7 breast 49.8% | HCT-116 colon 107% | HCC-2998 colon 115% | KM12 colon 101%

COc1ccc(-c2cc(C(=O)N=Nc3c(O)[nH]c4ccccc34)c3ccccc3n2)cc1OC
inactive: BT-549 breast 113% | MDA-MB-435 melanoma 98.1% | SW-620 colon 93.8% | MCF7 breast 89.9% | HCT-116 colon 101% | HCC-2998 colon 97.8% | KM12 colon 92%

Cc1sc2c(c1C)c(=O)nc1c(-c3nc(-c4ccc(F)cc4)no3)n[nH]n12
inactive: BT-549 breast 102% | MDA-MB-435 melanoma 105% | SW-620 colon 111% | MCF7 breast 89.7% | HCT-116 colon 103% | HCC-2998 colon 104% | KM12 colon 106%

Nc1nc(N)c2c(n1)NC(c1ccc(C(F)(F)F)cc1)CC(c1ccc(Nc3nc(NCCO)nc(Nc4ccc(Cl)cc4)n3)cc1)=N2 (configuration not stated)
active: BT-549 breast -28.7% | MDA-MB-435 melanoma -61.5% | SW-620 colon -66.6% | MCF7 breast -52.5% | HCT-116 colon -85.3% | HCC-2998 colon -86.6% | KM12 colon -65.3%

CCC/C=C/C=C/C(=O)N[C@@H](Cc1cc(F)cc(F)c1)C(=O)N[C@@H]1C(=O)N2CCC[C@H]2C(=O)N2CCCC[C@H]2C(=O)N[C@@H](C)C(=O)N2C[C@H](C)C[C@H]2C(=O)O[C@H]1C
inactive: BT-549 breast 11.5% | MDA-MB-435 melanoma 17% | SW-620 colon 32.5% | MCF7 breast 15% | HCT-116 colon 13.4% | HCC-2998 colon 24.1% | KM12 colon 33.3%

CN(C)CCCOc1c2ccc(Cl)cc2nc2c1oc1ccc(Cl)cc12
inactive: BT-549 breast 45.6% | HCT-116 colon 10.8%
active: MDA-MB-435 melanoma -10.2% | SW-620 colon -82.9% | MCF7 breast -80.9% | HCC-2998 colon -67.9% | KM12 colon -62.3%

COc1ccc(-c2nn3c(-c4ccccc4F)nnc3s2)cc1
inactive: BT-549 breast 50.9% | SW-620 colon 34.4% | MCF7 breast 36.8% | HCT-116 colon 42% | HCC-2998 colon 70% | KM12 colon 31.8%
active: MDA-MB-435 melanoma -4.46%

Clc1ccc(-c2cn3cc(Cc4ccc(Cl)c(Cl)c4)sc3n2)cc1
inactive: BT-549 breast 88.9% | MDA-MB-435 melanoma 35% | SW-620 colon 51.7% | MCF7 breast 49.2% | HCT-116 colon 54% | HCC-2998 colon 68.1% | KM12 colon 32.1%

O=C(N/N=C/c1ccc(Cl)s1)c1[nH]c2ccc(Br)cc2c1-c1ccccc1
inactive: SW-620 colon 25% | HCC-2998 colon 19.9% | KM12 colon 10.5%
active: BT-549 breast -18.1% | MDA-MB-435 melanoma -8.88% | MCF7 breast 7.95% | HCT-116 colon -27.5%

O=C1/C(=C/C2=Cc3ccccc3OC2)SC(=S)N1c1ccc(F)cc1
inactive: BT-549 breast 100% | MDA-MB-435 melanoma 101% | SW-620 colon 107% | MCF7 breast 90.6% | HCT-116 colon 99.1% | HCC-2998 colon 107% | KM12 colon 97.5%

Cc1nc(-c2cc3ccccc3oc2=O)ccc1C(=O)/C=C/c1ccccn1
inactive: BT-549 breast 82.5% | MDA-MB-435 melanoma 70.8% | HCC-2998 colon 66.6%
active: SW-620 colon 1.33% | MCF7 breast 8.39% | HCT-116 colon -21% | KM12 colon 6.06%

CCCC(=O)NC(c1ccc(N(CC)CC)cc1)c1cc(C)c2cccnc2c1O (configuration not stated)
inactive: BT-549 breast 29.9% | MDA-MB-435 melanoma 34.8% | SW-620 colon 31.4% | MCF7 breast 14.3% | HCT-116 colon 16.8% | HCC-2998 colon 33.9% | KM12 colon 29.6%
